Records with an inconclusive call do not appear. Where a call stands in place of a potency, no number is given. Active and inactive are the calls of the source. Calls come from the whole dose curve; as a rule, active = well fitted curve in the direction sought with a large enough effect; inconclusive = small, poorly fitted or top-dose-only effect, or another doubt; inactive = no such curve, though single readings can be large; an effect the other way counts as inactive or inconclusive.
Experiments:
[1] = molecular target: Aldehyde dehydrogenase, mitochondrial (Homo sapiens) (UniProt P05091); experiment: qHTS for Inhibitors of the Aldehyde Dehydrogenase Family (ALDH2) Primary screen (AID 2061308); note: nearly all actives have a fitted effect of over 55% in size
[2] = molecular target: Retinaldehyde dehydrogenase 3 (Homo sapiens) (UniProt P47895); experiment: qHTS for Inhibitors of the Aldehyde Dehydrogenase Family (ALDH1A3) Primary screen (AID 2061315)

## Cc1ccc(CN(C)c2ncnc3ccc(-c4ccc(C(=O)O)o4)cc23)o1
[1]
  Potency: inactive
[2]
  Potency: inactive

## N[C@H]1CCN(c2cnc3c(O)ccc(C(=O)O)c3c2)C1
[1]
  Potency: inactive
[2]
  Potency: inactive

## Cc1ccc(C[C@H](C(=O)O)N2C(=O)c3ccc(C(=O)O)cc3C2=O)c(C)c1
[1]
  Potency: inactive
[2]
  Potency: inactive

## O=S(=O)(c1ccc2c(c1)OCCO2)N1CCN(S(=O)(=O)c2ccc(Cl)cc2F)CC1
[1]
  Potency: inactive
[2]
  Potency: inactive

## Cc1ccc(S(=O)(=O)Nc2ccccc2C(=O)Nc2nccs2)cc1
[1]
  Potency: inactive
[2]
  Potency: inactive

## Cc1cc2c(s1)c1cnn(Cc3c(F)cccc3F)c(=O)c1n2C
[1]
  Potency: inactive
[2]
  Potency: inactive

## O=C(CNC(=O)C1CCCCCC1)OC(C(=O)Nc1cc(C(F)(F)F)ccc1Cl)c1ccccc1 (stereo not drawn)
[1]
  Potency: inactive
[2]
  Potency: inactive

## Cc1ccnc(NC(=S)Nc2cccc(C(F)(F)F)c2)c1
[1]
  Potency: inactive
[2]
  Potency: inactive

## Fc1ccccc1-c1nc(-c2ccc(-c3nn[nH]n3)cc2)no1
[1]
  Potency: inactive
[2]
  Potency: inactive

## Cc1ccc(S(=O)(=O)Nc2cnccc2C(=O)Nc2cccc3ccccc23)cc1
[1]
  Potency: inactive
[2]
  Potency: inactive

## C/C1=C\CC(C)(C)/C=C/C/C(C(=O)O)=C/CC1
[1]
  Potency: inactive
[2]
  Potency: inactive

## Cc1ccsc1CNc1ncnc2ccc(-c3ccc4c(c3)OCO4)cc12
[1]
  Potency: inactive
[2]
  Potency: inactive

## O=C(NCCCCN1CCN(c2cccc(Cl)c2Cl)CC1)c1cc2ccccc2s1
[1]
  Potency: inactive
[2]
  Potency: inactive

## Brc1cnc2nc(SCc3cccnc3)[nH]c2c1
[1]
  Potency: inactive
[2]
  Potency: inactive

## Cc1cc(C)n2ncc(C(=O)Nc3cc(Cl)cc(Cl)c3)c2n1
[1]
  Potency: inactive
[2]
  Potency: inactive

## O=C1CCC2=C1C1(CCCC1)N=C(Nc1nc3ccccc3o1)N2
[1]
  Potency: inactive
[2]
  Potency: inactive

## O=C(Cn1nc(-c2cccnc2)ccc1=O)NCCc1ccccc1
[1]
  Potency: inactive
[2]
  Potency: inactive

## O=C1CCCC2=C1C(c1[nH]ncc1Cl)NC(=NCc1ccccc1)N2 (stereo not drawn)
[1]
  Potency: inactive
[2]
  Potency: inactive

## CCCn1c(C)nc2c(NCCO)nc(C)nc21
[1]
  Potency: inactive
[2]
  Potency: inactive

## NC(=O)C1CCN(c2nnc(-c3ccc(Br)cc3)s2)CC1
[1]
  Potency: inactive
[2]
  Potency: inactive

## Cc1ccc(S(=O)(=O)Nc2cnccc2C(=O)Nc2nc(-c3ccncc3)cs2)cc1
[1]
  Potency: inactive
[2]
  Potency: inactive

## COc1ccc(CC(=O)Nc2ccc(S(=O)(=O)Nc3cc(C)on3)cc2)cc1C
[1]
  Potency: inactive
[2]
  Potency: inactive

## O=C(O)c1ccc(S(=O)(=O)N[C@H](Cc2c[nH]c3ccccc23)C(=O)O)cc1
[1]
  Potency: inactive
[2]
  Potency: inactive

## Cc1cc(C)c(C)c(S(=O)(=O)N2CCN(S(=O)(=O)c3ccc4c(c3)OCCO4)CC2)c1C
[1]
  Potency: inactive
[2]
  Potency: inactive

## COC(=N)c1nc2ccc3ncnc(Nc4ccc(F)cc4Br)c3c2s1
[1]
  Potency: inactive
[2]
  Potency: inactive

## Cc1noc(C)c1-c1ccc2ncnc(NCc3cccc(F)c3)c2c1
[1]
  Potency: inactive
[2]
  Potency: inactive

## CCNC(=O)c1ccc(-c2ccc3ncnc(NCCc4cnc[nH]4)c3c2)o1
[1]
  Potency: inactive
[2]
  Potency: inactive

## O=S(=O)(Nc1cccc2ccccc12)c1ccc(NCc2ccc(Br)cc2O)cc1
[1]
  Potency: inactive
[2]
  Potency: inactive

## Cc1ccccc1OC1=NS(=O)(=O)c2ccccc21
[1]
  Potency: inactive
[2]
  Potency: inactive

## CC(C)c1cccc2c(-c3ccccc3)cc(-c3ccc(-c4ccc(C(=O)O)cc4)[nH]3)nc12
[1]
  Potency: inactive
[2]
  Potency: inactive

## COc1cc(O)c(C(CC(=O)N2CCOCC2)c2ccc(C)cc2)c(OC)c1 (stereo not drawn)
[1]
  Potency: inactive
[2]
  Potency: inactive

## Oc1cccc(C2NC(=S)Nc3cccc(F)c32)c1 (stereo not drawn)
[1]
  Potency: inactive
[2]
  Potency: inactive

## C[C@@H]1CC[C@]2(C)C(C[C@@H](O)[C@H](O)[C@]23CO3)[C@@]1(C)CCc1ccoc1 (stereo partly drawn)
[1]
  Potency: inactive
[2]
  Potency: inactive

## COc1cccc(-c2nc3cc(NC(=O)c4ccc(C)c([N+](=O)[O-])c4)ccc3o2)c1
[1]
  Potency: inactive
[2]
  Potency: inactive

## COc1ccc(C2c3c(n(Cc4ccccc4)cnc3=N)Oc3ccc4ccccc4c32)cc1OC (stereo not drawn)
[1]
  Potency: inactive
[2]
  Potency: inactive

## O=C(CNC(=O)C1CCCC1)OC(C(=O)Nc1cc(C(F)(F)F)ccc1Cl)c1ccccc1 (stereo not drawn)
[1]
  Potency: inactive
[2]
  Potency: inactive

## O=C(Nc1ncc(Cc2ccccc2)s1)c1ccc(-c2cccc([N+](=O)[O-])c2)o1
[1]
  Potency: inactive
[2]
  Potency: inactive

## COc1ccc(CC(=O)Nc2nc(-c3ccc4c(c3)CCN4C(=O)c3ccccc3C)c(C)s2)cc1
[1]
  Potency: inactive
[2]
  Potency: inactive

## O=C(c1ccccc1O)N(Cc1ccccc1)Cc1cccs1
[1]
  Potency: inactive
[2]
  Potency: inactive

## Cc1ccc(CNc2ncnc3ccc(-c4ccc5c(c4)OCO5)cc23)o1
[1]
  Potency: inactive
[2]
  Potency: inactive

## COc1ccccc1-c1nnc2n1N=C(c1c(OC)cccc1OC)CS2
[1]
  Potency: inactive
[2]
  Potency: inactive

## CC(=O)c1c(C)[nH]c(C(=O)Nc2ccc(OCCCN(C)C)c(S(=O)(=O)Nc3ccc(Br)cc3)c2)c1C
[1]
  Potency: inactive
[2]
  Potency: inactive

## N#Cc1c(-c2ccco2)no[n+]1[O-]
[1]
  Potency: inactive
[2]
  Potency: inactive

## CCN(CC)c1ccc(NC(=O)CN(C)Cc2c(O)ccc3ccccc23)cc1
[1]
  Potency: inactive
[2]
  Potency: inactive

## COc1ccc(-c2nnc3n2N=C(c2c(OC)cccc2OC)CS3)c(OC)c1
[1]
  Potency: inactive
[2]
  Potency: inactive

## CCC[C@@H]1C[C@@H](C(=O)N[C@H](C(C)Cl)[C@H]2O[C@H](SC)[C@H](O)[C@@H](O)[C@H]2O)N(C)C1 (stereo partly drawn)
[1]
  Potency: inactive
[2]
  Potency: inactive

## Cc1ccc(S(=O)(=O)Nc2ccccc2C(=O)Nc2ccc(-c3ccccc3)cn2)cc1
[1]
  Potency: inactive
[2]
  Potency: inactive

## Cc1nc(CN=C2NC3=C(C(=O)CCC3)C(c3[nH]ncc3Cl)N2)cs1 (stereo not drawn)
[1]
  Potency: inactive
[2]
  Potency: inactive

## Cc1cc2c(s1)c1cnn(Cc3ccc(F)cc3F)c(=O)c1n2C
[1]
  Potency: inactive
[2]
  Potency: inactive

## CC(=O)Nc1sc2c(c1-c1ncco1)CCNC2
[1]
  Potency: inactive
[2]
  Potency: inactive

## Cc1cc2c(s1)c1cnn(Cc3cccc(C)c3F)c(=O)c1n2C
[1]
  Potency: inactive
[2]
  Potency: inactive

## CCN(C)c1ncnc2ccc(-c3ccc4c(c3)OCO4)cc12
[1]
  Potency: inactive
[2]
  Potency: inactive

## CN(Cc1ccccc1)C(=O)C1CCN(Cc2cccc3ccccc23)CC1
[1]
  Potency: inactive
[2]
  Potency: inactive

## N#Cc1ncc(C(=O)OCC(=O)NC2C3CC4CC(C3)CC2C4)cn1 (stereo not drawn)
[1]
  Potency: inactive
[2]
  Potency: inactive

Reference: PubChem BioAssay (NCATS)
